Inconclusive results are not listed. Active and inactive are the calls of the source. Unless noted, the call rests on the fitted dose curve; in most records, active means well fitted curve in the direction sought with a large enough effect; inconclusive means small, poorly fitted or top-dose-only effect, or another doubt; inactive means no such curve, though single readings can be large; an effect the other way counts as inactive or inconclusive.
How the values were obtained:
[1] = qHTS assay for small molecule disruptors of the mitochondrial membrane potential - 1 hr assay (AID 651754; calls by dose curve; further: on the % scale 0 is the no-effect control and ±100 the full control effect; nearly all actives have a fitted effect of over 35% in size)
How it was run: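 HepG2 cells, attached overnight, were exposed to compound for 1 hr at 37C, then stained 30 min with a potentiometric dye. Ratio of red aggregate (590nm) to green monomer (535nm) fluorescence reports membrane potential; collapse shifts signal toward green.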

[2] = qHTS assay for small molecule disruptors of the mitochondrial membrane potential - 5 hr assay (AID 651755; calls by dose curve; further: on the % scale 0 is the no-effect control and ±100 the full control effect; nearly all actives have a fitted effect of over 40% in size)
How it was run: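 HepG2, 2,000 cells/well, overnight attach; cpd or DMSO 5 hr, 37C/5% CO2; Mito-MPS 30 min 37C; fluor 490/535 + 540/590 nm.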

[3] = target: Tumor necrosis factor (Homo sapiens) (UniProt P01375); assay: qHTS assay to identify small molecules that stimulate Tumor Necrosis Factor-alpha (TNF-alpha) secretion (AID 651757; active means well fitted curve in the direction sought with a large enough effect in the signal ratio; the % refers to the signal ratio; further: 0% is about no effect)
Tumor necrosis factor (Homo sapiens), sequence (P01375 whole entry, looked up): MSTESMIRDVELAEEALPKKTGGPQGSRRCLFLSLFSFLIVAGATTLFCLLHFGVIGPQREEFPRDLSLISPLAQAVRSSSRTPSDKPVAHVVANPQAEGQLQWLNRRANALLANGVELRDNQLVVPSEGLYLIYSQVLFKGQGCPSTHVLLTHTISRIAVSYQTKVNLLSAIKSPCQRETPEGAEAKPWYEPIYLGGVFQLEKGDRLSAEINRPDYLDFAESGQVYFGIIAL
How it was run: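 THP-1 cells (3000/well) exposed to compounds 17 hrs at 37 C. Secreted TNF-alpha detected by HTRF with cryptate- and XL665-labeled anti-TNF-alpha antibodies after 3 hr at room temperature.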

[4] = qHTS assay to identify small molecules that stimulate interleukin-8 (IL-8) secretion (AID 651758; active means well fitted activation curve with a large enough effect in the signal ratio; the % refers to the signal ratio; further: 0% is about no effect)
How it was run: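 Secreted IL-8 measured by TR-FRET sandwich (cryptate and XL665 antibodies) from THP-1 cells exposed to compound overnight (16 hrs, 37 C).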

[5] = qHTS assay for environmental chemicals that activate the Aryl hydrocarbon Receptor (AhR) signaling pathway (AID 651777); conditions: 1A2-DRE human hepatoma cells, luciferase, 24 h; activation: stronger effect = higher value; further: % of control where 0% means no effect; nearly all actives have a fitted effect of over 15% in size
How it was run: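 Stable CYP1A2 promoter/DRE-luciferase human hepatoma line treated 24 hr; One-Glo luminescence, 30 min RT.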

[6] = target: Peroxisome proliferator-activated receptor alpha (Homo sapiens) (UniProt Q07869); assay: qHTS assay for small molecule agonists of the peroxisome proliferator-activated receptor alpha (PPARalpha) signaling pathway (AID 651778); conditions: PathHunter PPARalpha complementation, chemiluminescence, 6 h; stronger effect = higher value; further: % of control where 0% means no effect
Peroxisome proliferator-activated receptor alpha (Homo sapiens), sequence (Q07869 whole entry, looked up): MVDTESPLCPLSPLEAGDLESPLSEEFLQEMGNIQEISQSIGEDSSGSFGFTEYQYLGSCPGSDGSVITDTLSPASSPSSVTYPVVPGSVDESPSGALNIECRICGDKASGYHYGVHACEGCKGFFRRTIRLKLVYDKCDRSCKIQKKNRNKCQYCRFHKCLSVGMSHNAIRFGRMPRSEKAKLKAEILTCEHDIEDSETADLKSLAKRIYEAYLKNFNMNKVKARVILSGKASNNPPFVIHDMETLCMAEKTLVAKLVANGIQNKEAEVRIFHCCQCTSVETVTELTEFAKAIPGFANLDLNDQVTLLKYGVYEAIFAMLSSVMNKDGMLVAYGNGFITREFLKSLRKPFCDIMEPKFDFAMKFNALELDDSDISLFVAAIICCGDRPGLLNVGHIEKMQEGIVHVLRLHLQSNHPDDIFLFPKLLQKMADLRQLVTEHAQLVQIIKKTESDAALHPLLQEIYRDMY
How it was run: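 Chemiluminescence from complemented enzyme reported PPARalpha activation in cells after 6 hr of compound treatment at 37 C. The detection reagent was incubated for 60 min at room temperature, and compounds were scored as agonists.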

[7] = target: Nuclear receptor ROR-gamma (Homo sapiens) (UniProt P51449); assay: qHTS assay for small molecule antagonists of the retinoid-related orphan receptor gamma (ROR-gamma) signaling pathway (AID 651802);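 further: luciferase reporter luminescence driven by ROR response element; series mostly up to about 92 µM; on the % scale 0 is the no-effect control and ±100 the full control effect; nearly all actives have a fitted effect of over 60% in size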
Nuclear receptor ROR-gamma (Homo sapiens), sequence (P51449 whole entry, looked up): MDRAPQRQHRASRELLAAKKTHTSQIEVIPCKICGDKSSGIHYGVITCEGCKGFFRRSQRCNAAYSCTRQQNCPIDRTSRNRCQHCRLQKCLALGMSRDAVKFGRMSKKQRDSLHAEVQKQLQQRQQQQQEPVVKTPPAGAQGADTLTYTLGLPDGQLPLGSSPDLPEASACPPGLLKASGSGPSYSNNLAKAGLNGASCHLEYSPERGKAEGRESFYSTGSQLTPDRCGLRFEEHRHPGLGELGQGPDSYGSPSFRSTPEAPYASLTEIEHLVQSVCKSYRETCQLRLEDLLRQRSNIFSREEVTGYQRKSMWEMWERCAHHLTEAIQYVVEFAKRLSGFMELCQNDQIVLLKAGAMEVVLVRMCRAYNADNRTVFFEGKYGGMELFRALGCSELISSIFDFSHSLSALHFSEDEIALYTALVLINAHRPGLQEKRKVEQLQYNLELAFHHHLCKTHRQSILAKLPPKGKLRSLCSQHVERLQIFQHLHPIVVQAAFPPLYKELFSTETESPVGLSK
How it was run: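 CHO cells with TET-inducible ROR-gamma and RORE-luciferase reporter, dosed then doxycycline-induced. After 16 h at 37C, One-Glo luminescence read; decreased signal indicates antagonism.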

[8] = qHTS assay for small molecule agonists of the antioxidant response element (ARE) signaling pathway measured by Nrf2-dependant transcriptional activity (AID 720636; active means well fitted curve in the direction sought with a large enough effect in the repeat runs; an effect the other way counts as inactive or inconclusive;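 further: HepG2 cells with an ARE-driven luciferase reporter; % of control where 0% means no effect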)
How it was run: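 Reporter gene assay, HepG2 ARE-luc: 16 hr compound, 37 C, 5% CO2; read-out luciferase luminescence.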

[9] = qHTS assay for small molecule antagonists of the retinoid-related orphan receptor gamma (ROR-gamma) signaling pathway - cell viability counter screen (AID 720652; active means well fitted curve in the direction sought with a large enough effect in the repeat runs; an effect the other way counts as inactive or inconclusive;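 further: series mostly up to about 92 µM; compound exposure lasted 16 hr before ATP read; on the % scale 0 is the no-effect control and ±100 the full control effect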)
How it was run: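 CHO cells carrying TET-inducible ROR and RORE-luciferase reporter, plated 5 hr, then dosed with compound plus doxycycline. After 16 hr at 37 C, viability read as intracellular ATP by CellTiter-Glo luminescence.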

[10] = qHTS assay for small molecule agonists of the antioxidant response element (ARE) signaling pathway measured by Nrf2-dependant transcriptional activity - cell viability counter screen (AID 720653; active means well fitted curve in the direction sought with a large enough effect in the repeat runs; an effect the other way counts as inactive or inconclusive; further: on the % scale 0 is the no-effect control and ±100 the full control effect); conditions: ARE-bla HepG2 viability, CellTiter-Glo ATP luminescence, 16 h; stronger effect = lower value
How it was run: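 Cytotoxicity counter screen: intracellular ATP quantified by CellTiter-Glo luminescence in the same ARE-bla HepG2 plates, after 16 h compound exposure and a 2 h beta-lactamase substrate step.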

[11] = qHTS assay for cell viability of HEK293 cells (AID 743288); conditions: ATP luminescence (CellTiter-Glo), 18 h, stronger effect = lower value; further: on the % scale 0 is the no-effect control and ±100 the full control effect; nearly all actives have a fitted effect of over 50% in size
How it was run: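 Environmental chemicals tested in qHTS format against parental HEK293 cells; 18 h treatment, 37 C; read-out ATP luminescence (CellTiter-Glo), 30 min RT development.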

[12] = target: Nuclear receptor subfamily 1 group I member 2 (Rattus norvegicus) (UniProt Q9R1A7); assay: qHTS assay for small molecule activators of the rat pregnane X receptor (rPXR) signaling pathway (AID 651751; call rule not given here; further: 0% is about no effect); conditions: rPXR reporter cells, luciferase (One-Glo), 24 h
Nuclear receptor subfamily 1 group I member 2 (Rattus norvegicus), sequence (Q9R1A7 whole entry, looked up): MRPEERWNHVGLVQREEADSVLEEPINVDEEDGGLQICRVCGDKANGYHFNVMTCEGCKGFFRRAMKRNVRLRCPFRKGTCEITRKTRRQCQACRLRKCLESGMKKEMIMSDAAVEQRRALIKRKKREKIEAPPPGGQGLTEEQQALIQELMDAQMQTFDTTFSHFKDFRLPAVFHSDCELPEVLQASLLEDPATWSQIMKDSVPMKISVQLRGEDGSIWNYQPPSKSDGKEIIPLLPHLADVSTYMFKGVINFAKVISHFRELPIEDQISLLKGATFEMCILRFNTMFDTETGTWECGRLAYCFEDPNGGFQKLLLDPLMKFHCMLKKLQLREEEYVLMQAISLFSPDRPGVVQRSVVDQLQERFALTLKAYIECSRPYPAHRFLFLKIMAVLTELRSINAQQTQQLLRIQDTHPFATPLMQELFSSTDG

[13] = qHTS assay for small molecule activators of the human pregnane X receptor (PXR) signaling pathway (AID 720659; call rule not given here; further: 0% is about no effect)
[14] = qHTS assay for cell viability of the p53RE-bla HCT-116 cell line (AID 743292); further: on the % scale 0 is the no-effect control and ±100 the full control effect; nearly all actives have a fitted effect of over 55% in size
How it was run: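 Readout: CellTiter-Glo luminescence after 30 min RT. Treatment: compounds in DMSO, 16 h, 37 C. Cells: CellSensor p53RE-bla HCT-116, 4,000/well, preincubated 5 h.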

COC(=O)CC#N
inactive: Potency [1] | Potency [2] | Potency [3] | Potency [4] | activation [5] -0.763% | max response [6] -2.71% | Potency [7] | outcome [8] | Potency [9] | max response [10] -4.65% | max response [11] 6.11% | max response [12] -1.86% | outcome [13]

Cc1ccc(C(C)(C)C)cc1
inactive: Potency [1] | Potency [2] | Potency [3] | Potency [4] | activation [5] -0.334% | max response [6] 3.18% | Potency [7] | outcome [8] | Potency [9] | max response [10] -0.19% | max response [11] 1.5% | Potency [14] | max response [12] -0.498% | outcome [13]

COCCOC(=O)c1ccccc1C(=O)OCCOC
inactive: Potency [1] | Potency [2] | Potency [3] | Potency [4] | activation [5] -0.057% | max response [6] 2.89% | Potency [7] | outcome [8] | Potency [9] | max response [10] 9.02% | max response [11] -2.4% | max response [12] -0.386%

CCCCCCCCC
inactive: Potency [1] | Potency [2] | Potency [3] | Potency [4] | activation [5] 0.0249% | max response [6] -0.317% | Potency [7] | outcome [8] | Potency [9] | max response [10] 3.15% | max response [11] 9.61% | Potency [14] | max response [12] 3.91% | outcome [13]

OC1CCCC1
inactive: Potency [1] | Potency [2] | Potency [3] | Potency [4] | activation [5] -0.947% | max response [6] 1.11% | Potency [7] | outcome [8] | Potency [9] | max response [10] -3.18% | max response [11] 3.74% | Potency [14] | max response [12] -2.46% | outcome [13]

Nc1ccc(F)cc1F
inactive: Potency [1] | Potency [2] | Potency [3] | Potency [4] | activation [5] -1.74% | max response [6] 7.65% | Potency [7] | outcome [8] | Potency [9] | max response [10] -3.09% | max response [11] -2.02% | max response [12] 3.66% | outcome [13]

NC(=O)CCCCC(N)=O
inactive: Potency [1] | Potency [2] | Potency [3] | Potency [4] | activation [5] -0.919% | max response [6] -1.94% | Potency [7] | outcome [8] | Potency [9] | max response [10] -6.44% | max response [11] 10.2% | max response [12] 1.18% | outcome [13]

O=Cc1cccc(Br)c1
inactive: Potency [1] | Potency [2] | Potency [3] | Potency [4] | activation [5] 0.191% | max response [6] -2.07% | Potency [7] | outcome [8] | Potency [9] | max response [10] 0.536% | max response [11] 1.54% | Potency [14] | max response [12] 5.18% | outcome [13]

Cc1ccc2cccnc2c1
inactive: Potency [1] | Potency [2] | Potency [3] | Potency [4] | activation [5] 0.306% | max response [6] -8.31% | Potency [7] | outcome [8] | Potency [9] | max response [10] 0.459% | max response [11] 6.13% | Potency [14] | max response [12] -2.67%

Cc1ccccc1C=O
inactive: Potency [1] | Potency [2] | Potency [3] | Potency [4] | activation [5] -0.786% | max response [6] -2.49% | Potency [7] | outcome [8] | Potency [9] | max response [10] -9.4% | max response [11] 5.96% | Potency [14] | max response [12] 1.66% | outcome [13]

O=C(O)CCSSCCC(=O)O
inactive: Potency [1] | Potency [2] | Potency [3] | Potency [4] | activation [5] -0.395% | max response [6] -1.98% | Potency [7] | outcome [8] | Potency [9] | max response [10] 0.366% | max response [11] -9.15% | Potency [14] | max response [12] -1.84% | outcome [13]

CCC(C)(C)C
inactive: Potency [1] | Potency [2] | Potency [3] | Potency [4] | activation [5] -1.03% | max response [6] -1.79% | Potency [7] | outcome [8] | Potency [9] | max response [10] -1.09% | max response [11] -11.7% | Potency [14] | max response [12] -3.38% | outcome [13]

Nc1cccc([N+](=O)[O-])c1
inactive: Potency [1] | Potency [2] | Potency [3] | Potency [4] | activation [5] 0.683% | max response [6] -2.36% | Potency [7] | outcome [8] | Potency [9] | max response [10] 11.8% | max response [11] -2.77% | Potency [14] | max response [12] -4.93% | outcome [13]

CC(C)Nc1ccccc1
inactive: Potency [1] | Potency [2] | Potency [3] | Potency [4] | activation [5] 0.225% | max response [6] -3.92% | Potency [7] | outcome [8] | Potency [9] | max response [10] -8.81% | max response [11] -1.42% | Potency [14] | max response [12] 4.55% | outcome [13]

O=C(O)c1c(Cl)cccc1Cl
inactive: Potency [1] | Potency [2] | Potency [3] | Potency [4] | activation [5] -0.92% | max response [6] 0.175% | Potency [7] | outcome [8] | Potency [9] | max response [10] -7.83% | max response [11] -0.226% | Potency [14] | max response [12] -2.07% | outcome [13]

From PubChem BioAssay (NCATS)
